# Measured values: PubChem BioAssay AID485297 (National Center for Advancing Translational Sciences (NCATS), 2010)
# In all, about 320,000 compounds went through this assay and about 9,100 (2.8%) were called active. Entries that show only a call come without a potency. Another 3% or so got no clear call; they are omitted. Calls come from the whole dose curve; as a rule, active = well fitted activation curve with a large enough effect; inconclusive = small, poorly fitted or top-dose-only effect; inactive = no such curve, though single readings can be large or run the other way. The full list was thinned out, with actives kept by preference.
# Assay: qHTS Assay for Rab9 Promoter Activators; note: nearly all actives have a fitted effect of over 60% in size
# Settings: Huh7 Rab9 promoter-luciferase reporter, luminescence, 24 h; series mostly up to 9.22 µM
# In short: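 Promoter activation is measured as luciferase luminescence in Huh7 cells stably transfected with a Rab9 promoter–luciferase construct, following 24 h compound exposure at 37 °C and 10 min reagent incubation at ambient temperature.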
# Potency is the fitted concentration of half-maximal effect.
row,SMILES,Potency
1,Cc1ccc(/C=C/C(=O)OCC(=O)Nc2cccnc2Cl)cc1,inactive
2,N#Cc1c(NC(=O)C2CC(Cl)=CCC2C(=O)O)sc2c1CCCCC2 (centres undefined),inactive
3,O=C(COC(=O)CNC(=O)c1ccccc1F)NCC(F)(F)F,inactive
4,COc1cccc(C(=O)N/N=C(\C)c2cccc(NC(=O)c3ccc(F)cc3)c2)c1OC,inactive
5,COC(=O)c1ccc(NCC(=O)c2ccccc2)cc1,1780 nM (active)
6,CCC(C)NC(=O)c1ccc(NC(=O)CC2SC(N3CCCCC3)=NC2=O)cc1 (centres undefined),inactive
7,CCOC(=O)c1c(CNCc2ccccc2F)c2sc(C)cc2n1C,inactive
8,O=C(COC(=O)CCCSc1nc2ccccc2[nH]1)Nc1ccc(Oc2ccccc2)cc1,inactive
9,Cc1cc(N/C=C\C(=O)c2ccc(Cl)c(Cl)c2)no1,2820 nM (active)
10,O=C(Nc1cccc(NC(=O)c2ccccc2[N+](=O)[O-])c1)c1ccccc1Cl,inactive
11,COc1cc2ccccc2cc1C(=O)Nc1ccc(NC(=O)c2cccs2)cc1,inactive
12,CCC(=O)c1ccc(OCC(=O)Nc2ccc(N3CCCCC3)cc2)cc1,inactive
13,COc1ccc(C(=O)Nc2ccc(N3CCC(C)CC3)cc2)cc1Br,inactive
14,Cc1cccc(CSc2nnc(NC(=O)CSc3nnc(C)s3)s2)c1,inactive
15,CC(NC(=O)COC(=O)c1ccc2c(c1)OCO2)c1ccccc1 (centres undefined),inactive
16,COc1ccc(NC(=O)c2ccc(C#CC(C)(C)O)cc2)cc1,inactive
17,O=C(O)C1CCN(C(=O)OCc2ccccc2)CC1,4470 nM (active)
18,Cc1nn(-c2ccc([N+](=O)[O-])cc2)c(N)c1-c1ccccc1,1260 nM (active)
19,O=C(CSc1nnc(Nc2ccccc2)s1)Nc1cccnc1Cl,inactive
20,Cc1ccc2nc(-c3ccc(SCC(=O)Nc4cc(C)on4)nc3)[nH]c2c1,3980 nM (active)
21,Cc1ccc(C(=O)NNC(=O)c2cc3cc4ccccc4nc3s2)cc1,inactive
22,O=C(O)c1cccc(N=NN2CCCCCC2)c1,282 nM (active)
23,Cc1cccnc1CC(C)NC(=O)c1cc(COc2cncc(Cl)c2)on1 (centres undefined),inactive
24,CCN(CC(=O)Nc1ccc(NC(C)=O)cc1)C(=O)CSC(=S)N1CCCC1,inactive
25,C[C@H](NC(=O)c1ccccc1Cl)C(=O)OCC(=O)N1CCN(c2ccccc2)CC1,inactive
26,Cc1nc(-c2ccc(Cl)cc2)sc1C(=O)CBr,inactive
27,CCCc1nc2oc3c(=O)[nH]cnc3c2c2c1COC(C)(C)C2,inactive
28,O=C(Nc1cccc(S(=O)(=O)Nc2ccc(Cl)cc2)c1)c1ccc2c(c1)OCCO2,inactive
29,O=C(Nc1ccccc1F)c1ccc(S(=O)(=O)N2CCCCCC2)cc1,inactive
